Tgondii IFNg: T. gondii growth inhibition with IFN-gamma, primary screen, cell-based; Toxoplasma gondii growth in IFN-gamma-treated host cells; hits give low values; activity change, negative = inhibition, % (no concentration beside the values); 69,000 compounds, 3.8% hits; in the data active = activity change below about -70%, passing the limit was not always enough;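 note: host cells are HeLa cells infected with Toxoplasma gondii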
An asterisk follows results filed as active; i = inactive; ! = not active in a repeat. The entries come from a sample that favours hits as a whole.

SMILES	Tgondii IFNg
O=C(c1ccccc1)N1CCc2c([nH]c3ccccc23)C1c1cccnc1 (configuration not stated)	84.6
Cc1noc(C)c1CCC(=O)N1CCC[C@@H](CNC(=O)c2ccco2)C1	25.8
Cc1ccc(Sc2ccc(NC(=O)Nc3ccc(OC(F)(F)F)cc3)cn2)cc1	-66.8
Cc1[nH]c2ccccc2c1CCNC(=O)c1cccs1	28.5
CC(=O)c1ccc(N2CCCC(CO)(CCOc3ccccc3)C2)nc1 (configuration not stated)	14.0
Cn1cc(-c2ccncc2)c(-c2ccc(CNC(=O)COCC3CCCCO3)cc2)n1 (configuration not stated)	-92.0*
Cc1nc(C(C)NC(=O)c2cccc(NCc3ccc(C)s3)c2)n[nH]1 (configuration not stated)	-2.3
C[C@]12CCC3c4ccc(OC(=O)c5ccccc5)cc4CCC3C1CCC2=O (some centres not stated)	18.0
CCc1ccc(NC(=O)c2c(O)c3cccnc3n(-c3ccc(F)cc3)c2=O)cc1	80.2
CCCCOc1ccc(NC(=O)CN2CCN(CC)CC2)cc1	-38.0
CCc1ccccc1S(=O)(=O)N1CCC[C@@H]1C(=O)NCCc1csc(-c2ccccc2)n1	-11.9
Cc1c(CN2CCC3(CC2)C(=O)N(Cc2ccccn2)C(=O)N3Cc2ccccc2)cnn1C	18.5
Cc1n[nH]c(C)c1CC(=O)N[C@H]1C[C@H]2CN(C)CCN2C1	-3.6
Cc1nc(-c2ccccc2)sc1C(=O)N1CCCc2ccccc21	-29.3
CCCc1cc(=O)oc2cc(OS(=O)(=O)c3ccc(Cl)cc3)ccc12	-54.6
Cc1cccc(Nc2nc(C(=O)Nc3c(C)cccc3C)nc3ccccc23)c1	-70.1*
CSc1nccc(N2CCCC3(CC2)CN(C)C(=O)O3)n1 (configuration not stated)	-51.9
CC(C)CC(=O)Nc1n[nH]c2c1CN(C(=O)C1CCN(C)CC1)C2(C)C	-76.1*
C#C[C@]1(O)CC[C@H]2[C@@H]3CCC4=CC(=O)CC[C@@H]4[C@H]3CC[C@@]21C	-68.2
O=c1[nH]c2cc(C(F)(F)F)cc(Br)c2[nH]c1=O	-64.0
CCCc1cc(C(=O)N2CCN(C)C3(CCN(C)CC3)C2)cs1	-9.5
C=C1c2cccc(O)c2C(=O)C2C(=O)[C@]3(O)C(=O)C(C(N)=O)C(=O)[C@@H](N(C)C)[C@@H]3[C@@H](O)[C@H]12 (some centres not stated)	-72.1*!
Cc1ccc(NC(=O)N2CCC(c3nc(C(=O)N4CCCC4)c(C)o3)CC2)cc1C	-42.8
Cc1cc(N2CCCC2c2nc(C)cc(C)n2)ncn1 (configuration not stated)	-6.4
COc1ccc2ncc3c(c2c1)-c1cc(Cl)ccc1OC3	254.7
SMILES	Tgondii IFNg
O=C(Nc1ccc(F)cc1)c1c(O)c2cccnc2n(-c2cccc(F)c2)c1=O	60.4
Cc1ccc(S(=O)(=O)NCCCCCc2nc3ccccc3[nH]2)cc1	-15.1
Cc1cccc(-c2nc(CSc3nc4c(=O)[nH]cnc4n3C)c(C)o2)c1	9.6
c1ccc(-c2ccc3c(n2)CCc2ccccc2-3)cc1	225.5
Cc1noc(C)c1C(=O)NCCc1csc(C2=CCCN(C)C2)n1	1.0
Cn1cc(C2CCCCCN2S(=O)(=O)c2ccc3c(c2)sc(=O)n3C)cn1 (configuration not stated)	83.7
Cc1ncc(CN2CCC(c3nn(C)c(=O)n3-c3ccccc3)CC2)s1	-6.0
COc1ccc2c(c1)SC1=NC(c3ccc(C)cc3)(C(F)(F)F)NC(=O)N12 (configuration not stated)	-29.3
C[C@H]1CN([C@@H](C)CO)C(=O)c2cc(C#Cc3ccccc3)cnc2O[C@H]1CN(C)C(=O)c1ccccc1	-14.2
COc1cc(CN(Cc2ccccc2)CC2CCCO2)cc(OC)c1OC (configuration not stated)	1.4
CCC(Oc1ccccc1F)C(=O)N1CCCC(c2cc3ncccc3cn2)C1 (configuration not stated)	-16.6
C[C@H](CO)N1C[C@H](C)[C@@H](CN(C)Cc2ccc(Oc3ccccc3)cc2)Oc2c(NC(=O)CCC(F)(F)F)cccc2C1=O	-64.9
CCCc1cc(=O)n2[nH]c(C(F)(F)F)c(-c3ccc(OC)cc3)c2n1	-27.4
Cc1cccc(CNc2nc(-c3nnc(-c4ccccc4)o3)nc3ccccc23)c1	-84.9*
CCOc1ccc(-c2nc(CN(c3ccccc3OC)S(=O)(=O)c3ccc(C)cc3)c(C)o2)cc1	-42.7
Cc1ccc(SC(=O)c2csnn2)cc1	-102.0*
N#Cc1cc2c(cc1C#N)N1CCCc3cccc(c31)O2	-91.9*
COc1ccc(CNC(=O)c2nc3c(s2)CCN(C(C)=O)CC3)cc1	-10.7
O=C(CCc1c[nH]c2ccccc12)N1CCN(C(=O)c2cc(-c3cccnc3)n[nH]2)CC1	41.6
COc1ccccc1N1CCN(CCCCNC(=O)c2ccc(-c3ccc(C(C)=O)cc3)cc2)CC1	7.2
Cc1ccc2c(c1)c(Cn1cc(-c3sccc3C)nn1)nn2C	-86.0*
c1ccc(Nc2ncnc3ccccc23)cc1	-60.8
NC(=S)c1cc(-c2ccccc2)c(C(F)(F)F)s1	-93.5*
O=S(=O)(c1ccc(Cl)cc1)N1CCN=C1COc1cccnc1	83.9
Cc1oc(-c2ccc(C(=O)N3CCCC3)cc2)nc1CN1CCc2ccccc21	-42.1
SMILES	Tgondii IFNg
COc1ccc(C(c2cc(C(C)(C)C)c(O)c(C(C)(C)C)c2)N2CCOCC2)cc1 (configuration not stated)	-42.0
Cc1ccc(CNC(=O)Cn2ncc3c(N4CCCC4)ncnc32)cc1	44.3
CCOC(=O)CC1CCCCN1Cc1nnc(C2CC2)o1 (configuration not stated)	16.3
CCCOCCN1CCN(c2ncc(C)c(N(C)C)n2)CC1	-4.4
CC(C)(C)c1ccc(C(O)CCCN2CCC(C(O)(c3ccccc3)c3ccccc3)CC2)cc1 (configuration not stated)	-91.2*!
COc1ccc(-c2noc(-c3c(O)c4ccccc4n(C)c3=O)n2)cc1	7.8
N#C/C(=C/c1ccc(O)c(O)c1)C(=O)NCc1ccccc1	-2.8
CC(O)c1cn(C2CCN(Cc3cc4ccccc4o3)CC2)nn1 (configuration not stated)	16.7
CC(C)c1nccc(CN2CCN(S(=O)(=O)c3ccccc3)CC2)n1	3.6
CO[C@H](C(=O)N(C)C[C@@H]1OCc2ccccc2-c2ccccc2C(=O)N([C@@H](C)CO)C[C@@H]1C)c1ccccc1	5.0
CC(C)CCN1C2(CCN(C(=O)NC3CCCC3)C2)c2ccccc2S1(=O)=O (configuration not stated)	-87.0*
CCN(CC)C(=O)Oc1ccnc2cc(Cl)ccc12	-40.1
CC1Cc2ccccc2N1C(=O)c1sc2nc3cc4c(cc3cc2c1N)OCO4 (configuration not stated)	14.9
Cc1ccc(NC(=S)NC(=O)c2ccccc2)cc1NS(C)(=O)=O	222.6
CCOc1ccccc1C(=O)Nc1ccc(-c2nc(Cn3nc(C)cc3C)c(C)o2)cc1	44.2
CCOc1cccc(C2c3[nH]c4ccccc4c3CCN2C(=O)c2cccs2)c1 (configuration not stated)	i
CCOc1ccccc1NC(=O)CN1C(=O)CCc2cc(Br)ccc21	33.0
CCN1c2cc(C)ccc2-n2cccc2C12CCN(C(=O)Nc1ccc(C)c(C)c1)CC2	-93.0*
O=C(Nc1ncc(Cc2cccc3ccccc23)s1)c1ccc(Cl)cc1	-100.5*
C/C=C/c1cnc2c(c1)C(=O)N([C@H](C)CO)C[C@@H](C)[C@H](CN(C)CC1CCOCC1)O2	-54.9
CC(=O)NCCC1CCCCN1C(=O)NCc1ccccc1F (configuration not stated)	-0.9
COC(=O)CCC(=O)N1CCc2c([nH]c3ccccc23)C1c1ccc(SC)cc1 (configuration not stated)	56.6
Nc1ncn([C@@H]2O[C@H](CO)[C@@H](O)[C@H]2O)c(=O)n1	-40.6

Compound activity deposited in PubChem by Broad Institute.
